# Test results published in PubChem BioAssay (NCATS).
# Inconclusive results are not listed. A call without a number means that no potency is given here. The source made the active and inactive calls. Calls come from the whole dose curve; as a rule, active = well fitted inhibition curve with a large enough effect; inconclusive = small, poorly fitted or top-dose-only effect; inactive = flat fitted curve, though single readings scatter.
# Target: Voltage-gated inwardly rectifying potassium channel KCNH2 (Homo sapiens) (UniProt Q12809)
# Sequence (Q12809 whole entry, looked up): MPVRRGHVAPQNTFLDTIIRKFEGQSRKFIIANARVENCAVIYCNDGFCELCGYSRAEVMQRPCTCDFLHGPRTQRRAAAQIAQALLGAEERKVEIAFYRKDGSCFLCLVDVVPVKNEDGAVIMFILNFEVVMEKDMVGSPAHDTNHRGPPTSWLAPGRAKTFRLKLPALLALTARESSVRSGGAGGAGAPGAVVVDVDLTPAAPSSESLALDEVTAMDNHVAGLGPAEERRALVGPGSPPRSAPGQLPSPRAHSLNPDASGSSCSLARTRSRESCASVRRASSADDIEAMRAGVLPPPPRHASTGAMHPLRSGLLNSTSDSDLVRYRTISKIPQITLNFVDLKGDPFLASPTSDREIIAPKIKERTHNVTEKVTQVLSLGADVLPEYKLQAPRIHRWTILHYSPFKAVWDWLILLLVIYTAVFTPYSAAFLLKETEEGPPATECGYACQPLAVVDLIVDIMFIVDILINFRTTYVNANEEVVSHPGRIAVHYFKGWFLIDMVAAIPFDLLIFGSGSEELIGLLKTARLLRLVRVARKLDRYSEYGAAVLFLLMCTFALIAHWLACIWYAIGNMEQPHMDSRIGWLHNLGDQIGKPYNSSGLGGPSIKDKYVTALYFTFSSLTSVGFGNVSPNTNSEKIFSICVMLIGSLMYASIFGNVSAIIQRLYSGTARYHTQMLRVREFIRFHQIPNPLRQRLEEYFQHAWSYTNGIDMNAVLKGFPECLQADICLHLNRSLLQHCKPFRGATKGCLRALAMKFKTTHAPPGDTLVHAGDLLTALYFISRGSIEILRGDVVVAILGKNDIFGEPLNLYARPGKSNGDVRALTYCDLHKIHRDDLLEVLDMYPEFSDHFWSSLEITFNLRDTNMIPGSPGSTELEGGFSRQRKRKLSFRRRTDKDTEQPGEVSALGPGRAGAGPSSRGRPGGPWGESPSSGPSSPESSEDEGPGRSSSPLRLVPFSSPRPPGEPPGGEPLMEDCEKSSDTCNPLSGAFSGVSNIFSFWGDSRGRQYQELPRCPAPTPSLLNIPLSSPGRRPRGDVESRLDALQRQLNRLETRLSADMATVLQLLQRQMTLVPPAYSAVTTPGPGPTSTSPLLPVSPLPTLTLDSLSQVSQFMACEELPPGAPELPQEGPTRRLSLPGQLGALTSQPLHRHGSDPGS
# Assay: qHTS Assay for Small Molecule Inhibitors of the Human hERG Channel Activity (AID 588834);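 note: top concentration of the series differs between compounds; lower thallium flux fluorescence means stronger hERG block; nearly all actives have a fitted effect of over 50% in size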
# Details: U2OS BacMam hERG, FluxOR thallium flux fluorescence; series mostly up to 46.1 µM
# Summary of the method: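 Kinetic FDSS fluorescence; U2OS + hERG BacMam (~100 virus particles/cell); FluxOR Tl+ flux; ~10 min cpd; AC50 (Hill).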
row,SMILES,Potency
1,CCN1CCN(c2cc3c(cc2F)c(=O)c(C(=O)O)cn3C2CC2)CC1,inactive
2,CC(=O)CC(c1ccc([N+](=O)[O-])cc1)c1c(O)c2ccccc2oc1=O (configuration not stated),inactive
3,COc1cccc(OC)c1C(=O)N[C@@H]1C(=O)N2[C@@H]1SC(C)(C)[C@@H]2C(=O)O,inactive
4,N[C@@H](CCC(=O)N[C@@H](CS)C(=O)NCC(=O)O)C(=O)O,inactive
5,Nc1nc2ncc(CNc3ccc(C(=O)N[C@@H](CCC(=O)O)C(=O)O)cc3)nc2c(=O)[nH]1,inactive
6,CCCC(=O)Nc1ccc(OCC(O)CNC(C)C)c(C(C)=O)c1 (configuration not stated),inactive
7,NC[C@H]1O[C@H](O[C@H]2[C@H](O[C@@H]3O[C@H](CO)[C@@H](O)[C@H]3O)C(O)[C@H](N)C[C@@H]2N)[C@H](N)[C@@H](O)[C@@H]1O (some centres not stated),inactive
8,O=C(Nc1ccc(Cl)c(Cl)c1)C1CC1,inactive
9,COc1cc(C(=S)N2CCOCC2)cc(OC)c1OC,inactive
10,CC(=O)OCC(=O)[C@@]1(O)[C@H](C)C[C@H]2[C@@H]3CCC4=CC(=O)C=C[C@]4(C)[C@@]3(F)[C@@H](O)C[C@@]21C,inactive
11,C[C@H](O)C(=O)Nc1c(I)c(C(=O)NC(CO)CO)c(I)c(C(=O)NC(CO)CO)c1I,inactive
12,Cc1cc(O)c(C(C)C)cc1Cl,inactive
